Test results published in PubChem BioAssay (Tox21).
Where “and” joins values, the source holds several entries; their conditions need not be identical. Equal values may be shown once. Results filed as inconclusive are left out. Where a structure was tested more than once in an assay, its records may differ in their call. Calls of active or inactive are those of the source. Unless noted, calls come from the whole dose curve; as a rule, active = well fitted curve in the direction sought with a large enough effect in the repeat runs; inconclusive = weak or mixed curves; inactive = no such curve, though single readings can be large; an effect the other way counts as inactive or inconclusive.

Experiments:
[1] = qHTS assay to identify small molecule antagonists of the retinoid-related orphan receptor gamma (ROR-gamma) signaling pathway - cell viability counter screen (AID 1159520); note: nearly all actives have a fitted effect of over 50% in size; note: potency is the fitted concentration of half-maximal effect; for activity, negative = cytotoxicity: % is set by controls: 0 for no effect and ±100 for the full control effect
How it was run: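 Cytotoxicity was read from cellular ATP (CellTiter-Glo luminescence) after 16 hr at 37 C with 1 uM doxycycline induction. The inducer was added 2 hr after compound transfer to Tet-on ROR gamma CHO cells.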

[2] = target: Nuclear receptor ROR-gamma (Homo sapiens) (UniProt P51449); assay: qHTS assay to identify small molecule antagonists of the retinoid-related orphan receptor gamma (ROR-gamma) signaling pathway (AID 1159521; note: nearly all actives have a fitted effect of over 50% in size; note: potency is the fitted concentration of half-maximal effect;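 for activity change, negative = inhibition: CHO cells with doxycycline inducible ROR-gamma driving an RORE luciferase reporter; top concentration of the series differs between compounds; % is set by controls: 0 for no effect and ±100 for the full control effect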)
How it was run: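 Cells were plated, rested 4 h at 37 C, exposed to compounds for 2 h, then given 1 uM final doxycycline hyclate to induce RORγ expression. After 16 h, ONE-Glo luminescence from the ROR response element reporter was measured.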

[3] = qHTS assay to identify small molecule agonists of the AP-1 signaling pathway - cell viability counter screen (AID 1159525; calls by dose curve; note: nearly all actives have a fitted effect of over 55% in size; note: potency is the fitted concentration of half-maximal effect)
How it was run: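 Intracellular ATP by Cell Titer Glo luminescence (30 min, RT) in the same ME-180 AP-1-bla wells after the 5 h compound exposure at 37 °C. Normalised to tetra n-octyl ammonium bromide and DMSO controls.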

[4] = qHTS assay to identify small molecule agonists of the AP-1 signaling pathway (AID 1159526; calls by dose curve; note: % is set by controls: 0 for no effect and ±100 for the full control effect)
[5] = target: Retinoic acid receptor RXR-alpha (Homo sapiens) (UniProt P19793); assay: qHTS assay to identify small molecule agonists of the RXR signaling pathway (AID 1159527; calls by dose curve; note: % is set by controls: 0 for no effect and ±100 for the full control effect; nearly all actives have a fitted effect of over 35% in size)
How it was run: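 Cells plated at 2,000/well, rested 5 hr at 37 C, pin-dosed with DMSO compound solutions, incubated 16 hr, then loaded with B/G FRET substrate for 2 hr at RT before dual-emission fluorescence reading.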

[6] = qHTS assay to identify small molecule agonists of the RXR signaling pathway - cell viability counter screen (AID 1159529); note: nearly all actives have a fitted effect of over 50% in size; note: potency is the fitted concentration of half-maximal effect;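 for activity change, negative = cytotoxicity: HEK 293T cells carrying an RXR-alpha UAS beta-lactamase reporter; series mostly up to about 77 µM; % is set by controls: 0 for no effect and ±100 for the full control effect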
How it was run: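 Steps: seed RXR-alpha-UAS-bla HEK 293T cells in assay medium containing 2% charcoal-stripped FBS; incubate 5 hr; add compounds in DMSO; incubate 16 hr at 37 C; after the bla read, add CellTiter-Glo and read luminescence at 30 min.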

[7] = qHTS assay to identify small molecule agonists of the vitamin D receptor (VDR) signaling pathway - cell viability counter screen (AID 743224); note: nearly all actives have a fitted effect of over 50% in size; note: potency is the fitted concentration of half-maximal effect
How it was run: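 In parallel with the bla FRET readout, cytotoxicity toward VDR-bla cells after 16 h compound exposure was assessed by CellTiter-Glo, with luminescence recorded after a 30 min room-temperature incubation.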

[8] = qHTS assay to identify small molecule antagonists of the vitamin D receptor (VDR) signaling pathway - cell viability counter screen (AID 743225); note: nearly all actives have a fitted effect of over 50% in size; note: potency is the fitted concentration of half-maximal effect
How it was run: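 HEK293T VDR-bla; cpd + 1a,25-(OH)2D3 3 nM final, 16 h 37C/5% CO2; B/G FRET substrate 2 h RT; then CellTiter-Glo 30 min RT, luminescence.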

Sequence of Retinoic acid receptor RXR-alpha (Homo sapiens) (P19793 whole entry, looked up): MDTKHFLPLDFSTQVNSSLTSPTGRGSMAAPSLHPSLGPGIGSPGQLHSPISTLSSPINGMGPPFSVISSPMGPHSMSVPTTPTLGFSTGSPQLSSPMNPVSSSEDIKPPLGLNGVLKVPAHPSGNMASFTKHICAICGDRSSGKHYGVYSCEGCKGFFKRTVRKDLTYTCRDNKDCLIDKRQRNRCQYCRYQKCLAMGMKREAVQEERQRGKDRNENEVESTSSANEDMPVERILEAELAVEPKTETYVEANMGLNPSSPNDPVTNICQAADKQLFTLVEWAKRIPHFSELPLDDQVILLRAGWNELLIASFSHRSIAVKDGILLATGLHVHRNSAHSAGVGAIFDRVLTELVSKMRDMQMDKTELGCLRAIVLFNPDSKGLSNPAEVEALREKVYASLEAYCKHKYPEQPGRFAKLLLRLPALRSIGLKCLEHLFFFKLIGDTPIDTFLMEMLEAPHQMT

O=CC1CC1
inactive: Potency [1] | Potency [2] | Potency [3] | Potency [4] | Potency [5] | Potency [6]

CCCCCCCC(=O)OCC
inactive: Potency [1] | Potency [2] | Potency [4] | Potency [5] | Potency [6]

CC(=O)OC1CCCCC1
inactive: Potency [1] | Potency [2] | Potency [3] | Potency [4] | Potency [5] | Potency [6]

c1ccc2c(c1)CCC2
inactive: Potency [1] | Potency [2] | Potency [3] | Potency [4] | Potency [5] | Potency [6]

CCC(=O)CC(C)CC (centres undefined)
inactive: activity, negative = cytotoxicity [1] 6.35% [at 0.349 µM] | activity change, negative = inhibition [2] 0.102% [at 0.35 µM] | viability change, negative = cytotoxic [3] 5.42% [at 0.29 µM] | activation [4] -5.51% [at 0.29 µM] | activation [5] 2.44% [at 0.29 µM] | activity change, negative = cytotoxicity [6] -1.51% [at 0.29 µM]

CSc1ccc2c(c1)N(CCC1CCCCN1C)c1ccccc1S2 (centres undefined)
48.4 µM (active) and inactive: Potency [1]
inactive and 26.6 µM (active): Potency [7]
27.2 µM (active) and inactive: Potency [2]
43.5 µM (active) and inactive: Potency [3]
active: Potency [8] 24.4 µM and 23.9 µM | Potency [6] 19.4 µM and 26.8 µM

CCCC(=O)OCC(COC(=O)CCC)OC(=O)CCC
inactive: Potency [1] | Potency [2] | Potency [3] | Potency [4] | Potency [5] | Potency [6]

CN(C)CCN1CCOCC1
inactive: Potency [1] | Potency [2] | Potency [3] | Potency [4] | Potency [5] | Potency [6]

Cc1cnccn1
inactive: Potency [1] | Potency [2] | Potency [3] | Potency [4] | Potency [5] | Potency [6]

Cc1cccc(N(C)C)c1
inactive: Potency [1] | Potency [2] | Potency [4] | Potency [5] | Potency [6]

CCCCCCCC/C=C\CCCCCCCC(=O)OCCOC(=O)CCCCCCC/C=C\CCCCCCCC
inactive: Potency [7] | Potency [8] | Potency [1] | Potency [2] | Potency [3] | Potency [4] | Potency [5] | Potency [6]

Cc1cc(=O)[nH]c(=O)[nH]1
inactive: Potency [2] | Potency [3] | Potency [4] | Potency [5] | Potency [6]

c1cc[nH]c1
inactive: Potency [1] | Potency [2] | Potency [4] | Potency [5] | Potency [6]

OCCN1CN(CCO)CN(CCO)C1
inactive: Potency [2] | Potency [3] | Potency [4] | Potency [5] | Potency [6]

CC[N+](CC)(CC)Cc1ccccc1
inactive: Potency [1] | Potency [2] | Potency [4] | Potency [5] | Potency [6]

COc1ccc(C#N)cc1
inactive: Potency [2] | Potency [3] | Potency [4] | Potency [5] | Potency [6]

O=S(=O)(O)c1cc(S(=O)(=O)O)c2ccc3c(S(=O)(=O)O)cc(S(=O)(=O)O)c4ccc1c2c43
inactive: activity change, negative = inhibition [2] 12.6% [at 19 µM] | viability change, negative = cytotoxic [3] -1.68% [at 15.8 µM] | activation [4] -3.16% [at 15.8 µM] | activation [5] -3.71% [at 15.8 µM] | activity change, negative = cytotoxicity [6] -4.37% [at 15.8 µM]

C/C=C/c1ccc(OC)c(OC)c1
inactive: Potency [1] | Potency [2] | Potency [4] | Potency [5] | Potency [6]

CC(C)(C)c1cc(/C=C2\SC(=N)NC2=O)cc(C(C)(C)C)c1O
inactive: Potency [3]
active: Potency [7] 49 µM | Potency [8] 43.6 µM

CCCSS/C(CCO)=C(\C)N(C=O)Cc1cnc(C)nc1N
inactive: Potency [7] | Potency [8] | Potency [2] | Potency [4]

O=C(NO)c1ccccc1
inactive: Potency [7] | Potency [1] | Potency [2]

CCCC(C)CCC(C)=O (centres undefined)
inactive: Potency [2] | Potency [3] | Potency [4] | Potency [5] | Potency [6]

CS(C)(=O)=O
inactive: Potency [1] | Potency [2] | Potency [4] | Potency [5] | Potency [6]

CCCCCCCCCCCCCc1ccccc1
inactive: Potency [2] | Potency [3] | Potency [4] | Potency [5] | Potency [6]

CN1[C@@H]2CC[C@H]1CC(OC(=O)C(CO)c1ccccc1)C2 (some centres undefined)
active: Potency [6] 48.9 µM
inactive: Potency [1] | Potency [3] | Potency [4] | Potency [5]

Oc1cc2ccccc2cc1O
inactive: Potency [2] | Potency [4] | Potency [5] | Potency [6]

CCCCCCCOC(=O)c1ccccc1C(=O)OCCCCCCC
inactive: Potency [2] | Potency [3] | Potency [4] | Potency [5] | Potency [6]

O=Nc1ccc(NO)cc1
inactive: Potency [7] | Potency [8] | Potency [5] | Potency [6]

COc1ccc2sc(C(=O)Nc3nnn[nH]3)c(OC(C)C)c2c1
active: Potency [2] 12.1 µM
inactive: Potency [7] | Potency [8] | Potency [3]

C[C@H]1O[C@@H](O[C@H]2[C@@H](O)C[C@H](O[C@H]3[C@@H](O)C[C@H](O[C@H]4CC[C@@]5(C)[C@H](CC[C@@H]6[C@@H]5C[C@@H](O)[C@]5(C)[C@@H](C7=CC(=O)OC7)CC[C@]65O)C4)O[C@@H]3C)O[C@@H]2C)C[C@H](O)[C@@H]1O
active: Potency [7] 0.0174 µM | Potency [8] 21.9 nM and 13.6 nM | Potency [2] 4.33 µM and 8.54 µM
inactive: Potency [4]

CCCCCCCCCCCCN(CCO)CCO
active: Potency [7] 30.8 µM | Potency [8] 43.5 µM | Potency [6] 24.4 µM

COc1ccc(-n2nc(CCC(=O)N(C)O)cc2-c2ccc(Cl)cc2)cc1
inactive: Potency [8] | Potency [1] | Potency [3]

CCCCCCCCCC(=O)N(C)C
inactive: Potency [7] | Potency [8] | Potency [2] | Potency [4] | Potency [6]

Cc1oc(-c2ccccc2)nc1CCOc1ccc(C[C@H](Nc2ccccc2C(=O)c2ccccc2)C(=O)O)cc1
active: Potency [7] 21.9 µM | Potency [8] 19.5 µM | Potency [1] 61.1 µM

CC(C)CCOCCC(C)C
inactive: Potency [2] | Potency [4] | Potency [5] | Potency [6]

CC(C)(C)c1n[nH]c(=O)n(N)c1=O
inactive: Potency [1] | Potency [2] | Potency [4] | Potency [5] | Potency [6]

Nc1ccc2cc3ccc(N)cc3nc2c1
inactive: Potency [2] | Potency [3]
24.5 µM (active) and inactive: Potency [7]

COc1nccnc1CC(C)C
inactive: Potency [2] | Potency [3] | Potency [4] | Potency [5] | Potency [6]

Cc1cncc(C)c1
inactive: Potency [1] | Potency [2] | Potency [4] | Potency [5] | Potency [6]

CC1=C(/C=C/C(C)=C/C=C/C(C)=C/C(=O)Nc2ccc(O)cc2)C(C)(C)CCC1
active: Potency [7] 14.2 µM and 10.6 µM | Potency [8] 14.2 µM and 10.7 µM | Potency [1] 31.4 µM and 13.3 µM | Potency [2] 19.8 µM and 8.41 µM | Potency [6] 35.6 µM and 12 µM

Cc1ccc(O)cn1
inactive: Potency [2] | Potency [3] | Potency [4] | Potency [5] | Potency [6]

Cc1cc(C)c(C=O)c(C)c1
inactive: Potency [2] | Potency [3] | Potency [4] | Potency [5] | Potency [6]

C=CC(C)C#N (centres undefined)
inactive: Potency [1] | Potency [2] | Potency [4] | Potency [5] | Potency [6]

CCC1(c2cnc[nH]2)Cc2ccccc2C1
inactive: Potency [7] | Potency [8] | Potency [1] | Potency [2] | Potency [5] | Potency [6]

CCc1cccc(CC)c1N(COC)C(=O)CS(=O)(=O)O
inactive: Potency [1] | Potency [2] | Potency [4] | Potency [5] | Potency [6]

Clc1cc(Cl)c(-c2c(Cl)c(Cl)cc(Cl)c2Cl)cc1Cl
inactive: Potency [2] | Potency [3] | Potency [4] | Potency [5] | Potency [6]

COc1ccccc1C=O
inactive: Potency [2] | Potency [3] | Potency [4] | Potency [5] | Potency [6]
